Reference: PubChem BioAssay (Tox21)
Inconclusive results are not listed. The source made the active and inactive calls. Unless noted, calls come from the whole dose curve; as a rule, active = well fitted curve in the direction sought with a large enough effect in the repeat runs; inconclusive = weak or mixed curves; inactive = no such curve, though single readings can be large; an effect the other way counts as inactive or inconclusive.

Tests used:
[1] = qHTS assay for small molecules that induce genotoxicity in human embryonic kidney cells expressing luciferase-tagged ATAD5 (AID 651632); note: nearly all actives have a fitted effect of over 15% in size
Method in brief: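 HEK293T cells carrying a luciferase reporter tagged to ATAD5 were exposed to compound or DMSO vehicle for 16 hr at 37C, 5% CO2. Amplite was added, and after 30 min at room temperature luciferase activity was read as a marker of ATAD5 induction.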

[2] = qHTS assay for small molecule agonists of the p53 signaling pathway - cell viability (AID 651633; calls by dose curve;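 note: p53RE-bla HCT reporter cells with a stable beta-lactamase p53 reporter; series mostly up to about 83 µM; nearly all actives have a fitted effect of over 30% in size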)
Method in brief: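 Viability counter-read: CellTiter-Glo luminescence (30 min, room temperature) in the same p53RE-bla plates. These plates had been exposed to compounds for 16 h at 37 C.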

[3] = qHTS assay for small molecules that induce genotoxicity in human embryonic kidney cells expressing luciferase-tagged ATAD5 - cell viability (AID 651634; calls by dose curve; note: nearly all actives have a fitted effect of over 25% in size)
Method in brief: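 HEK293T cells expressing luciferase-tagged ATAD5 were exposed to compound or DMSO for 15.5 hr at 37C, 5% CO2. Viability was then read as live-cell protease activity by CellTiter-Fluor fluorescence after 30 min at 37C.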

[4] = qHTS assay for small molecule disruptors of the mitochondrial membrane potential - cell viability (AID 720634; calls by dose curve;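 note: human HepG2 liver cancer cells; series mostly up to about 83 µM; nearly all actives have a fitted effect of over 20% in size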)
Method in brief: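 HepG2 cells seeded overnight at 37 C, then exposed to compound or DMSO for 1 hr at 37 C, 5% CO2. m-MPI dye added, then CellTiter-Glo for 30 min at room temperature; viability read as ATP luminescence.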

[5] = qHTS assay to test for compound auto fluorescence at 590 nm (red) in HepG2 cells (AID 720674)
Method in brief: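 Red autofluorescence (Ex/Em 540/590 nm, Rose Bengal sodium equivalents) was measured in HepG2 cells, 2,000 per well in MEM plus 10% FBS, plated overnight at 37 C. Readings were taken 1 hr after adding 23 nL compound or DMSO, at 37 C and 5% CO2.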

[6] = qHTS assay to test for compound auto fluorescence at 535 nm (green) in HepG2 cells (AID 720675)
[7] = qHTS assay to test for compound auto fluorescence at 460 nm (blue) in HEK293 cells (AID 720678)
Method in brief: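 HEK293 cells (2,000 per well, medium with 10% dialyzed FBS) attached for 4-5 hr at 37C, then received compound and stood overnight at 37C, 5% CO2. Blue fluorescence was read at Ex/Em 405/460 nm and expressed relative to triamterene.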

[8] = qHTS assay to test for compound auto fluorescence at 590 nm (red) in HEK293 cells (AID 720679)
Method in brief: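 HEK293 cells (2,000/well, medium with 10% dialyzed FBS) attached for 4-5 hr at 37C, received 23 nL compound and were incubated overnight at 37C, 5% CO2. Red fluorescence was then read at 540/590nm Ex/Em, referenced to Rose Bengal sodium.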

[9] = qHTS assay for small molecule disruptors of the mitochondrial membrane potential (AID 720635); note: potency is the fitted concentration of half-maximal effect
Method in brief: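 Mitochondrial membrane potential tracked with Mito-MPS dye, red aggregates (ex 540/em 590 nm) against green monomers (ex 490/em 535 nm). Compound treatment 1 hr at 37C, dye 30 min in HepG2.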

[10] = qHTS assay for small molecule agonists of the p53 signaling pathway (AID 651631; calls by dose curve; note: nearly all actives have a fitted effect of over 15% in size)
Method in brief: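 Read-out is beta-lactamase FRET fluorescence measured 2 h after substrate addition at room temperature, in HCT-116 cells with a p53 response element-driven reporter exposed to compounds for 16 h at 37 °C.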
% is set by controls: 0 for no effect and ±100 for the full control effect.

CCOC(=O)CC(=O)c1ccccc1
inactive: Potency [1] | outcome [2] | Potency [3] | outcome [4] | outcome [5] | outcome [6] | outcome [7] | outcome [8]

COc1ccc2c(c1)C(=O)N(CCc1ccc(S(=O)(=O)NC(=O)NC3CCCCC3)cc1)C(=O)C2(C)C
inactive: Potency [1] | outcome [2] | Potency [3] | outcome [4] | fluorescence, relative to Rose Bengal [5] 0.0268% [at 18.6 µM] | fluorescence, % of fluorescein control [6] -0.152% [at 18.6 µM] | fluorescence, % of triamterene [7] 0.056% [at 18.6 µM]

O=C1c2ccccc2C(=O)c2cc(S(=O)(=O)O)ccc21
inactive: Potency [1] | outcome [2] | Potency [3] | outcome [4] | outcome [5] | outcome [6] | outcome [7] | outcome [8]

CC[C@H](C)C(=O)O[C@H]1C[C@H](O)C=C2C=C[C@H](C)[C@H](CC[C@@H](O)C[C@@H](O)CC(=O)O)[C@H]21
inactive: Potency [1] | outcome [2] | Potency [3] | outcome [4] | outcome [5] | outcome [6] | outcome [7] | outcome [8]

Cc1ccc2c(c1)OCC(=O)CO2
inactive: Potency [1] | outcome [2] | Potency [3] | outcome [4] | Potency [9] | outcome [5] | outcome [6] | outcome [7] | outcome [8]

C=C(C)C(=O)OCCN(CC)CC
inactive: Potency [1] | outcome [2] | Potency [3] | outcome [4] | Potency [9] | outcome [5] | outcome [6] | outcome [7] | outcome [8]

COCCOCCOCCOCCO
inactive: Potency [1] | outcome [2] | Potency [3] | outcome [4] | outcome [5] | outcome [6] | outcome [7] | outcome [8]

CO[C@@H]1[C@@H](OC(N)=O)[C@@H](O)[C@H](Oc2ccc3c(O)c(NC(=O)c4ccc(O)c(CC=C(C)C)c4)c(=O)oc3c2C)OC1(C)C
inactive: Potency [1] | outcome [2] | Potency [3] | outcome [4] | fluorescence, relative to Rose Bengal [5] -0.195% [at 18.6 µM] | fluorescence, % of fluorescein control [6] -0.0594% [at 18.6 µM] | fluorescence, % of triamterene [7] 0.0216% [at 18.6 µM] | fluorescence, % of fluorescent control [8] 0.173% [at 18.6 µM]

CC(=O)CCCCn1c(=O)c2c(ncn2C)n(C)c1=O
inactive: Potency [1] | outcome [2] | Potency [3] | outcome [4] | Potency [9] | fluorescence, relative to Rose Bengal [5] 0.0631% [at 18.6 µM] | fluorescence, % of triamterene [7] 0.0666% [at 18.6 µM] | fluorescence, % of fluorescent control [8] -0.0868% [at 18.6 µM]

CC(=O)Nc1cccc(C)c1
inactive: Potency [1] | outcome [2] | Potency [3] | outcome [4] | Potency [9] | outcome [5] | outcome [6] | outcome [7] | outcome [8]

CCCCCCOc1ccccc1C(N)=O
active: Potency [9] 6.68 µM
inactive: Potency [1] | outcome [2] | Potency [3] | outcome [4] | outcome [5] | outcome [6] | outcome [7] | outcome [8]

CCCCCCCCOS(=O)(=O)O
inactive: Potency [1] | outcome [2] | Potency [3] | outcome [4] | Potency [9] | outcome [5] | outcome [6] | outcome [7]

C[C@@H]1O[C@@H](O[C@@H]2[C@@H](O)[C@H](OCCc3ccc(O)c(O)c3)O[C@H](CO[C@@H]3O[C@H](CO)[C@@H](O)[C@H](O)[C@H]3O)[C@H]2OC(=O)/C=C/c2ccc(O)c(O)c2)[C@H](O)[C@H](O)[C@H]1O
inactive: Potency [1] | outcome [2] | Potency [3] | outcome [4] | Potency [9] | outcome [5] | outcome [6] | outcome [7] | outcome [8]

CC(C)(C)c1cc(CCC(=O)NN)cc(C(C)(C)C)c1O
inactive: Potency [1] | outcome [2] | Potency [3] | outcome [4] | outcome [5] | outcome [6] | outcome [7] | outcome [8]

OCCC(F)(F)C(F)(F)C(F)(F)C(F)(F)C(F)(F)C(F)(F)C(F)(F)C(F)(F)F
inactive: Potency [1] | outcome [2] | Potency [3] | outcome [4] | outcome [5] | outcome [6] | outcome [7] | outcome [8]

CC(C)CC(C)CC(C)CC(C)COC(=O)c1ccccc1C(=O)OCC(C)CC(C)CC(C)CC(C)C (centres undefined)
inactive: Potency [1] | outcome [2] | Potency [3] | outcome [4] | outcome [5] | outcome [6] | outcome [7]

CC(C)=O
inactive: outcome [10] | Potency [3] | outcome [4] | Potency [9] | outcome [5] | outcome [7] | outcome [8]

O=C(NCCc1c[nH]c2ccccc12)c1cccnc1
inactive: Potency [1] | outcome [2] | Potency [3] | outcome [4] | outcome [5] | outcome [6] | outcome [7] | outcome [8]

O=C1c2ccccc2C(=O)C1c1ccccc1
inactive: Potency [1] | outcome [2] | Potency [3] | outcome [4] | fluorescence, relative to Rose Bengal [5] 0.709% [at 18.6 µM] | fluorescence, % of fluorescein control [6] 0.0928% [at 18.6 µM] | fluorescence, % of triamterene [7] -0.166% [at 18.6 µM] | fluorescence, % of fluorescent control [8] 0.0127% [at 18.6 µM]
